The values that follow are results of earlier work, collected in PubChem BioAssay AID977608.

This series in a line: protein-ligand inhibition affinities from structures – PDB-derived complexes (AID 977608).

The campaign covered roughly 4,300 compounds. About 4,300 (100%) were called active. No cut-off is given here; in the data, nearly all actives have IC50 up to about 1400 µM. So high a share suggests a set chosen from earlier hits. The list shows a part of the results.

For `Cn1ncnc1[C@H]1c2n[nH]c(=O)c3cc(F)cc(c23)N[C@@H]1c1ccc(F)cc1`, the half-maximal inhibitory concentration (IC50) (literature IC50, protein: Poly [ADP-ribose] polymerase 1 PARP1, PDB entry 4pjt) was 0.00057 µM (active). As for `NC(=O)c1sc(Nc2ccccc2)nc1N`, for the setting “literature IC50, protein: Cyclin-dependent kinase 2, PDB entry 3rzb”, the half-maximal inhibitory concentration (IC50) is 100 µM (active). Consider `Nc1nc(Nc2cccc(S(N)(=O)=O)c2)sc1C(=O)c1ccccc1`, for which, under “literature IC50, protein: Cyclin-dependent kinase 2, PDB entry 3rni”, the IC50 is 6.7 µM (active). On to `CS(=O)(=O)c1ccc(C(=O)Nc2cccc(-c3cn4ccnc4c(Nc4ccc(C(=O)N5CCOCC5)cc4)n3)c2)cc1`, for which the concentration for half-maximal inhibition (IC50) (literature IC50, protein: Tyrosine-protein kinase BTK, PDB entry 4ot6) was 1.2 µM (active). With `O=C(Nc1ccc2[nH]nc(-c3ccncc3)c2c1)[C@@H]1CCN(CC(=O)N2CCN(c3ccc(-c4ncccn4)cc3)CC2)C1`, the IC50 (literature IC50, protein: Haspin, PDB entry 4qtc) is 0.398 µM (active) and the half-maximal inhibitory concentration (IC50) (literature IC50, protein: Mitogen-activated protein kinase 8 JNK1, PDB entry 4qtd) is 1.08 µM (active). `O=C1NC(=Nc2ccccc2)N=C1Cc1ccc2c(c1)OCO2`: the IC50 (literature IC50, protein: Serine/threonine-protein kinase pim-1, PDB entry 4gw8) is 0.88 µM (active).

In the case of `C/C=C\CCC[C@H](C(=O)N1CCC[C@H]1C(=O)OC)N(C)C(=O)[C@H](C)NC(=O)[C@H](CC(C)C)NC(=O)C[C@H](O)[C@H](Cc1ccccc1)NC(=O)c1cc(NS(C)(=O)=O)cc(C(=O)N[C@H](C)c2ccccc2)c1`, the IC50 (literature IC50, protein: Beta-secretase 1 (K75A,E77A mutation), PDB entry 4dvf) is 0.128 µM (active). As to `O=C(O)c1cc2ccccc2o1`, the 50% inhibitory concentration (IC50) (literature IC50, protein: Adenylate cyclase type 10 hsolAC, PDB entry 4oyp) is 1000 µM (active).

Consider `CCc1nc(N)nc(N)c1-c1ccc2c(c1)N(CCNC(C)=O)C(=O)C(C)(C)O2`, for which, where the note is “literature IC50, protein: human Renin, PDB entry 2g1r”, the IC50 was 0.02 µM (active).

Regarding `C[C@H](N[C@@H](CCc1ccccc1)C(=O)O)C(=O)N1CC=C[C@H]1C(=O)O`, the IC50 (literature IC50, protein: HUMAN TESTICULAR ANGIOTENSIN I-CONVERTING ENZYME, PDB entry 1uze) was 0.00127 µM (active). `NC[C@@](O)(c1ccc(Cl)cc1)c1ccc(-c2cn[nH]c2)cc1`: where the note is “literature IC50, protein: CAMP-DEPENDENT PROTEIN KINASE CATALYTIC SUBUNIT ALPHA, PDB entry 4axa”, the IC50 was 0.01 µM (active). `NC1NC(=O)c2[nH]cnc2N1` (stereo not given): the IC50 (literature IC50, protein: human Purine nucleoside phosphorylase, PDB entry 1v2h) is 5 µM (active). For the compound `CO[C@@H]([C@@H]1OC(C(=O)O)=C[C@H](NC(N)N)[C@H]1NC(C)=O)[C@H](O)CO`, for the setting “literature IC50, protein: Neuraminidase, PDB entry 4hzw”, the half-inhibitory concentration (IC50) is 0.00131 µM (active). `CO[C@@H]([C@@H]1O[C@H](C(=O)O)C[C@H](NC(N)N)[C@H]1NC(C)=O)[C@H](O)CO`: the IC50 was 0.00324 µM (active) (literature IC50, protein: Neuraminidase, PDB entry 4mwu) and 0.0896 µM (active) (literature IC50, protein: Neuraminidase, PDB entry 4mwy).

With `CC(=O)N[C@H]1[C@H]([C@H](O)[C@H](O)CO)O[C@@H](C(=O)O)C[C@@H]1NC(N)N`, the IC50 (literature IC50, protein: Neuraminidase, PDB entry 4mwr) is 0.00041 µM (active) and the half-inhibitory concentration (IC50) (literature IC50, protein: Neuraminidase, PDB entry 4mwx) is 0.0757 µM (active). Take `CC(C)[C@H](NC(=O)CCc1ccccc1)[P+](O)(O)C[C@@H](CCCCCN)C(=O)O`: the concentration for half-maximal inhibition (IC50) (literature IC50, protein: Carboxypeptidase B, PDB entry 3wc7) is 0.0055 µM (active).

Turning to `Nc1c2ncn3c2nc[n+]1[C@@H]1C[C@H](CO[P+](O)(O)O[P+](O)(O)OC[C@H]2O[C@@H]3[C@H](O)[C@@H]2O)[C@@H](O)[C@H]1O`, the concentration for half-maximal inhibition (IC50) (literature IC50, protein: ADP-ribosyl cyclase 1, PDB entry 3u4i) was 129 µM (active). Consider `Nc1[nH]c2c(=O)n3cnc2[n+]1[C@@H]1O[C@H](CO[P+](O)(O)O[P+](O)(O)OC[C@H]2O[C@@H]3[C@H](O)[C@@H]2O)[C@@H](O)[C@H]1O`, for which the concentration for half-maximal inhibition (IC50) (literature IC50, protein: ADP-ribosyl cyclase 1, PDB entry 3u4h) was 56 µM (active).

In the case of `C/C(=C\CO[P+](O)(O)O[P+](O)(O)O)CN`, the half-maximal inhibitory concentration (IC50) (literature IC50, protein: 4-hydroxy-3-methylbut-2-enyl diphosphate reductase, PDB entry 4h4d) is 0.15 µM (active). For `C/C(=C\CO[P+](O)(O)O[P+](O)(O)O)CS`, the IC50 (literature IC50, protein: 4-hydroxy-3-methylbut-2-enyl diphosphate reductase, PDB entry 4h4e) was 0.21 µM (active).

For the compound `C[C@]1(c2cc(NC(=O)c3ccc(C#N)cn3)ccc2F)NC(N)O[C@H](C(F)(F)F)[C@@H]1F` (stereo not given in full), the half-inhibitory concentration (IC50) (literature IC50, protein: Beta-secretase 1, PDB entry 4j1k) is 0.013 µM (active). Regarding `C[C@]1(c2cc(NC(=O)c3ccc(C#N)cn3)ccc2F)NC(N)O[C@@H](C(F)(F)F)[C@@H]1F` (stereo not given in full), the concentration for half-maximal inhibition (IC50) (literature IC50, protein: Beta-secretase 1, PDB entry 4j1i) is 0.04 µM (active). Turning to `O=C(CCc1cc(C(=O)c2cccc(F)c2)c[nH]1)C[C@@H](O)C(=O)O`, the half-inhibitory concentration (IC50) (literature IC50, protein: DNA nucleotidylexotransferase, Tdt core, PDB entry 4iqt) is 0.78 µM (active). With `CC(=O)O[C@]1(C(C)=O)CC[C@H]2[C@@H]3CCC4=CC(=O)CCC4=C3[C@@H](c3ccc(N(C)C)cc3)C[C@@]21C`, the half-maximal inhibitory concentration (IC50) (literature IC50, protein: Progesterone receptor, PDB entry 4oar) is 3.8e-05 µM (active).

For the compound `CC(C)C1=CC2=CC(=O)[C@H]3C(C)(C)CCC[C@]3(C)C2=C(O)C1=O`, the 50% inhibitory concentration (IC50) (literature IC50, protein: Farnesyl pyrophosphate synthase HsFPPS-11, PDB entry 4p0x) was 1.2 µM (active). With `O=C1N=CN2NC(Sc3ccc(F)cc3F)=CC=C2C1c1c(Cl)cccc1Cl` (stereo not given), the IC50 (literature IC50, protein: human p38 kinase, Mitogen-activated protein kinase 14, MAPK14, PDB entry 3fc1) is 0.01 µM (active). For the compound `CCCNc1nc(N)c(C(O)c2cccnc2)s1` (stereo not given), for the setting “literature IC50, protein: Cyclin-dependent kinase 2, PDB entry 3qtq”, the IC50 is 3.1 µM (active). For the compound `CC(C)Nc1nc(N)c(C(O)c2cccnc2)s1` (stereo not given), the IC50 (literature IC50, protein: Cyclin-dependent kinase 2, PDB entry 3rk9) is 0.52 µM (active).

As for `CCCNc1nc(N)c(C(O)c2ccccn2)s1` (stereo not given), the IC50 (literature IC50, protein: Cyclin-dependent kinase 2, PDB entry 3s0o) is 33 µM (active). On to `CCCNc1nc(N)c(C(O)c2cccc([N+](=O)[O-])c2)s1` (stereo not given), for which the IC50 (literature IC50, protein: Cyclin-dependent kinase 2, PDB entry 3r8v) was 2.9 µM (active).

Regarding `CCCNc1nc(N)c(C(O)c2ccc3ccccc3c2)s1` (stereo not given), where the note is “literature IC50, protein: Cyclin-dependent kinase 2, PDB entry 3r8u”, the IC50 was 5 µM (active). As to `CCCNc1nc(N)c(C(O)c2ccncc2)s1` (stereo not given), the IC50 (literature IC50, protein: Cyclin-dependent kinase 2, PDB entry 3r8z) is 49 µM (active). `COc1cc2nccc(Oc3ccc4oc(Nc5ccc(Cl)cc5)nc4c3)c2cc1OC`: the 50% inhibitory concentration (IC50) (literature IC50, protein: ALK tyrosine kinase receptor (C1097S, R1275Q mutation), PDB entry 4fny) was 0.016 µM (active). Consider `CC(=O)Nc1cccc(-c2ccn([C@@H](Cc3cc[n+]([O-])cc3)c3ccc(OC(F)F)c(OCC4CC4)c3)n2)c1`, for which, where the note is “literature IC50, protein: cAMP-specific 3',5'-cyclic phosphodiesterase 4D, PDB entry 3v9b”, the half-inhibitory concentration (IC50) is 0.0005 µM (active). As for `CN1C2=C(NC[C@@H]1CNc1ccc(C(=O)N[C@@H](CCC(=O)N[C@@H](CCC(=O)O)C(=O)O)C(=O)O)cc1)NC(N)=NC2O` (stereo not given in full), the IC50 (literature IC50, protein: Cyclic AMP-GMP synthase DncV (deletion mutant D-loop), PDB entry 4u0n) was 1.69 µM (active). Consider `CN1C2C(=NC[C@@H]1CNc1ccc(C(=O)N[C@@H](CCC(=O)N[C@@H](CCC(=O)O)C(=O)O)C(=O)O)cc1)NC(N)=NC2O` (stereo not given in full), for which the IC50 reads like this: (literature IC50, protein: Cyclic AMP-GMP synthase DncV (D193N mutant), PDB entry 4u0m) 1.69 µM (active); (literature IC50, protein: Cyclic AMP-GMP synthase DncV, PDB entry 4u03) 1.69 µM (active).
